# Screen size: about 39,000 compounds; about 3,300 (8.5%) were called active. What follows is part of a selection rich in actives, with near analogues and random picks from the rest.
# Tested on: HepG2
# Assay: cytotoxicity call (relative viability < 0.9)
# Conditions: 10 µM
row,SMILES,cytotoxicity call
1,CN(C)C(=O)C[C@@H]1CC[C@@H]2[C@@H](COc3ccc(NS(=O)(=O)c4cccc(F)c4)cc3C(=O)N2C)O1,inactive
2,Cc1noc(C)c1NC(=O)Nc1ccc2c(c1)C(=O)N([C@H](C)CO)C[C@@H](C)[C@H](CN(C)Cc1ccccc1)OCCCC[C@H](C)O2,inactive
3,Cc1noc(C)c1S(=O)(=O)N(C)C[C@@H]1Oc2ccc(NC(=O)Cc3ccccc3)cc2CC(=O)N([C@@H](C)CO)C[C@H]1C,inactive
4,C[C@@H]1CCCCO[C@@H](CN(C)Cc2ccc(C(F)(F)F)cc2)[C@H](C)CN([C@H](C)CO)C(=O)c2cc(NC(=O)NC3CCCCC3)ccc2O1,active
5,COc1ccc(NC(=O)N(C)C[C@H]2OCCCC[C@H](C)Oc3ccc(NS(=O)(=O)c4ccc(OC)cc4)cc3C(=O)N([C@@H](C)CO)C[C@H]2C)cc1,inactive
6,COc1ccc(S(=O)(=O)N(C)C[C@@H]2OCCCC[C@H](C)Oc3ccc(NC(=O)Nc4c(C)noc4C)cc3C(=O)N([C@@H](C)CO)C[C@H]2C)cc1,inactive
7,CN1C(=O)/C(=C(/C#N)C(N)=O)c2ccccc21,inactive
8,C[C@@H]1CCCCO[C@@H](CN(C)CC2CCCCC2)[C@@H](C)CN([C@H](C)CO)C(=O)c2cc(NC(=O)Nc3cccc4ccccc34)ccc2O1,active
9,C[C@@H]1CN([C@@H](C)CO)C(=O)c2cccc(NC(=O)CCCCCC(=O)Nc3ccccc3N)c2O[C@H]1CN(C)C(=O)Nc1cccc2ccccc12,inactive
10,C[C@@H]1CN([C@H](C)CO)C(=O)Cc2cc(NC(=O)c3ccncc3)ccc2O[C@@H]1CN(C)Cc1ccc(Oc2ccccc2)cc1,inactive
11,C[C@@H]1CN([C@@H](C)CO)C(=O)c2cc(NS(=O)(=O)c3cccs3)ccc2O[C@@H](C)CCCCO[C@H]1CN(C)S(=O)(=O)c1ccc(Cl)cc1,active
12,C[C@@H]1CN([C@H](C)CO)C(=O)Cc2cc(NC(=O)Cn3cnnn3)ccc2O[C@H]1CN(C)Cc1ccc(Cl)c(Cl)c1,inactive
13,CCCCC(O)c1ccccc1 (centres undefined),inactive
14,C[C@H](CO)N1C[C@H](C)[C@H](CN(C)S(C)(=O)=O)Oc2ncc(C#Cc3ccc(C(F)(F)F)cc3)cc2C1=O,inactive
15,COCc1cn(CC[C@H]2CC[C@@H](NC(=O)CCN3CCCCC3)[C@H](CO)O2)nn1,inactive
16,Cc1noc(C)c1NC(=O)Nc1ccc2c(c1)C(=O)N([C@@H](C)CO)C[C@H](C)[C@@H](CN(C)S(C)(=O)=O)O2,inactive
17,CCOc1ccc(CO[C@@H]2O[C@H](CO)[C@@H](O)[C@H](O)[C@H]2NC(C)=O)cc1OC,active
18,C[C@@H]1CCCCO[C@H](CN(C)C(=O)NC2CCCCC2)[C@H](C)CN([C@H](C)CO)C(=O)c2cc(NC(=O)NC3CCCCC3)ccc2O1,active
19,COc1cc2c(NC3CCN(C)CC3)nc(N3CCCN(C)CC3)nc2cc1OCCOCCN(C)C,inactive
20,C[C@H]1CN([C@@H](C)CO)C(=O)c2cc(C#Cc3ccncc3)cnc2O[C@H]1CN(C)C(=O)c1ccccc1F,inactive
21,C[C@H](O)C#Cc1ccc2c(c1)O[C@@H](CN(C)C(=O)c1ccccc1)[C@@H](C)CN([C@H](C)CO)S2(=O)=O,inactive
22,Nc1ncnc2c1c(I)cn2[C@H]1O[C@@H](CO)[C@@H](O)[C@@H]1O,active
23,C[C@@H](NCCC(c1ccccc1)c1ccccc1)c1ccccc1,active

row,SMILES,cytotoxicity call
1,C[C@@H]1CN([C@@H](C)CO)C(=O)c2cc(NC(=O)Nc3ccc(C(F)(F)F)cc3)ccc2O[C@@H]1CN(C)S(C)(=O)=O,inactive
2,C[C@@H]1CCCCO[C@@H](CN(C)S(=O)(=O)c2cccs2)[C@H](C)CN([C@@H](C)CO)C(=O)c2cc(NC(=O)Cc3ccccc3)ccc2O1,inactive
3,C[C@@H]1CN([C@@H](C)CO)C(=O)c2cc(NC(=O)Nc3ccccc3)ccc2O[C@@H](C)CCCCO[C@H]1CN(C)Cc1ccccc1,inactive
4,O=c1cn[nH]c(NC2CCCC2)n1,inactive
5,C[N+](C)(C)CCCCNC(=O)[C@@H]1C[C@@H]2C(=O)N3CCC[C@H]3C(=O)N2[C@@H]1c1cccc(OCCO)c1,inactive
6,C[C@@H]1CN([C@@H](C)CO)C(=O)c2cccc(NC(=O)C3CCOCC3)c2O[C@@H]1CN(C)S(=O)(=O)c1ccc(F)cc1,inactive
7,CCCNC(=O)N(C)C[C@H]1Oc2cc(C#Cc3ccccn3)ccc2S(=O)(=O)N([C@H](C)CO)C[C@@H]1C,inactive
8,CCCNC(=O)N1C[C@@H](C)[C@@H](OC)CN(C)C(=O)c2cc(NS(=O)(=O)CC(F)(F)F)ccc2OC[C@H]1C,inactive
9,C[C@H]1CN([C@@H](C)CO)C(=O)Cc2cc(NC(=O)Nc3ccc(C(F)(F)F)cc3)ccc2O[C@H]1CN(C)S(=O)(=O)c1ccc(Cl)cc1,active
10,Cc1noc(C)c1S(=O)(=O)Nc1ccc2c(c1)C(=O)N([C@H](C)CO)C[C@@H](C)[C@H](CN(C)C(=O)Nc1ccc(F)cc1)OCCCC[C@@H](C)O2,inactive
11,C[C@H]1CN([C@@H](C)CO)C(=O)c2cccc(NC(=O)NC3CCCCC3)c2O[C@H]1CN(C)Cc1ccc(Oc2ccccc2)cc1,inactive
12,C[C@H](CO)N1C[C@H](C)[C@@H](CN(C)Cc2ccc(C(=O)Nc3ccccc3N)cc2)Oc2ccc(NC(=O)NC3CCCCC3)cc2CC1=O,inactive
13,C[C@@H]1CN([C@H](C)CO)S(=O)(=O)c2ccc(-c3ccc(C(=O)N(C)C)cc3)cc2O[C@H]1CN(C)C(=O)Cc1ccccn1,inactive
14,C[C@@H]1CN([C@H](C)CO)C(=O)Cc2cc(NC(=O)CCC(F)(F)F)ccc2O[C@@H]1CN(C)S(=O)(=O)c1ccccc1,inactive
15,COc1cc(F)c(C(C)C)cc1-c1ccc(C(F)(F)F)cc1CN1C(=O)O[C@H](c2cc(C(F)(F)F)cc(C(F)(F)F)c2)[C@@H]1C,inactive
16,Cc1noc(C)c1S(=O)(=O)N(C)C[C@@H]1Oc2ccc(NC(=O)NC(C)C)cc2CC(=O)N([C@@H](C)CO)C[C@H]1C,inactive
17,O=C(CN1CCOCC1)NCC[C@@H]1CC[C@@H](NC(=O)c2ccccc2F)[C@@H](CO)O1,inactive
18,O=C(O)C[C@@H]1C=C[C@@H](NC(=O)c2ccncc2)[C@H](CO)O1,inactive
19,Cc1ccc(S(=O)(=O)Nc2ccc3c(c2)C(=O)N([C@H](C)CO)C[C@@H](C)[C@@H](CN(C)Cc2ccc4c(c2)OCO4)OCCCC[C@@H](C)O3)cc1,active
20,C[C@H]1CCCCO[C@H](CN(C)C(=O)Nc2ccc(C(F)(F)F)cc2)[C@@H](C)CN([C@@H](C)CO)C(=O)c2cc(NS(=O)(=O)c3ccc(F)cc3)ccc2O1,active
21,COc1ccc(CN(C)C[C@@H]2Oc3c(NS(=O)(=O)c4cn(C)cn4)cccc3C(=O)N([C@H](C)CO)C[C@H]2C)cc1,inactive
22,CO[C@H](CN(C)C(=O)Nc1ccc(C(F)(F)F)cc1)[C@@H](C)CN(Cc1ccccc1Cl)[C@@H](C)CO,inactive

# Source: the antibiotic and cytotoxicity screens of Wong et al. (2023)
